Data taken from PubChem BioAssay AID1159580 (chemical genetic matrix, 2015).
Values joined by “and” are separate entries in the source; they are usually repeats but may differ in a detail not shown here. Equal values may be shown once. The campaign covered roughly 5,500 compounds. About 2,000 (36%) were called active. Another 18% or so got no clear call; they are omitted. No stated cut-off is given here; in the data, active means normalized growth mostly below about 0.91 (no sharp cut-off); inconclusive means no clear call, values can overlap the other calls; inactive means mostly above about 0.92. The list shows a part of the results.

Assay: chemical genetic growth profiling, strain panel (AID 1159580);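 further: tested at 20 µM; growth read once vehicle control cultures reached saturation at 30 °C; 1 = growth at the plate median or of vehicle wells; lower values mean less growth of the strain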
Details: S. cerevisiae deletion strains, growth OD

Measured: normalized growth

Nc1nc(=S)c2[nH]cnc2[nH]1
inactive: locus YAL013W, strain DEP1, hits give low values 1.01 | locus YAL021C, strain ccr4, hits give low values 0.946 | locus YAL026C, strain drs2, hits give low values 0.971 | locus YAL030W, strain snc1, hits give low values 0.975 | locus YBL061C, strain skt5, hits give low values 0.988 | locus YBR009C, strain hhf1, hits give low values 1.03 | locus YBR021W, strain FUR4, hits give low values 0.999 | locus YBR023C, strain chs3, hits give low values 0.969 | locus YBR171W, strain sec66, hits give low values 0.974 | locus YBR229C, strain ROT2, hits give low values 1 | locus YBR231C, strain swc5, hits give low values 1.03 | locus YBR279W, strain paf1, hits give low values 0.973 | locus YCL011C, strain gbp2, hits give low values 0.971 | locus YCL016C, strain dcc1, hits give low values 0.947 | locus YCL029C, strain bik1, hits give low values 1.01 | locus YCL061C, strain MRC1, hits give low values 0.993 | locus YCL069W, strain vba3, hits give low values 0.976 | locus YCR088W, strain abp1, hits give low values 0.98 | locus YDL005C, strain med2, hits give low values 0.965 | locus YDL035C, strain GPR1, hits give low values 1.02 | locus YDL040C, strain nat1, hits give low values 0.982 | locus YDL074C, strain BRE1, hits give low values 1.01 | locus YDL101C, strain DUN1, hits give low values 1.01 | locus YDL134C, strain PPH21, hits give low values 1.01 | locus YDL185W, strain tfp1, hits give low values 0.996 | locus YDL192W, strain arf1, hits give low values 1.01 | locus YDR001C, strain nth1, hits give low values 0.982 | locus YDR069C, strain doa4, hits give low values 0.982 | locus YDR101C, strain arx1, hits give low values 0.986 | locus YDR137W, strain rgp1, hits give low values 0.967 | locus YDR150W, strain NUM1, hits give low values 1.01 | locus YDR159W, strain sac3, hits give low values 0.957 | locus YDR162C, strain NBP2, hits give low values 1.02 | locus YDR195W, strain ref2 0.988 | locus YDR297W, strain sur2, hits give low values 1 | locus YDR318W, strain mcm21, hits give low values 1 | locus YDR334W, strain swr1, hits give low values 0.962 | locus YDR335W, strain msn5, hits give low values 0.98 | locus YDR388W, hits give low values 0.998 | locus YDR392W, strain spt3, hits give low values 0.859 | locus YDR502C, strain sam2, hits give low values 1 | locus YEL003W, strain gim4, hits give low values 0.988 | locus YEL037C, strain rad23, hits give low values 0.973 | locus YEL061C, strain CIN8 (second series), hits give low values 0.975 | locus YEL061C, strain CIN8, hits give low values 1.01 | locus YER015W, strain faa2, hits give low values 0.983 | locus YER016W, strain bim1, hits give low values 0.942 | locus YER110C, hits give low values 1 | locus YER111C, strain swi4, hits give low values 0.959 | locus YER155C, strain BEM2 (second series), hits give low values 1 | locus YER155C, strain BEM2, hits give low values 1.02 | locus YER167W, strain BCK2, hits give low values 1.01 | locus YFR010W, strain ubp6, hits give low values 1 | locus YGL078C, strain dbp3, hits give low values 0.997 | locus YGL086W, strain mad1, hits give low values 0.997 | locus YGL167C, strain pmr1, hits give low values 0.979 | locus YGL173C, strain kem1, hits give low values 0.98 | locus YGL227W, strain vid30, hits give low values 0.973 | locus YGL240W, strain doc1, hits give low values 1.01 | locus YGL248W, strain PDE1, hits give low values 1.01 | locus YGL253W, strain hxk2, hits give low values 0.961 | locus YGR078C, strain PAC10, hits give low values 0.988 | locus YGR135W, strain pre9, hits give low values 0.998 | locus YGR229C, strain SMI1, hits give low values 0.99 | locus YGR252W, strain gcn5, hits give low values 0.981 | locus YHR013C, strain ard1, hits give low values 0.93 | locus YHR027C, strain rpn1, hits give low values 0.99 | locus YHR030C, strain SLT2, hits give low values 1.02 and 0.978 | locus YHR079C, strain IRE1 (second series), hits give low values 1 | locus YHR079C, strain IRE1, hits give low values 0.998 | locus YHR094C, strain hxt1, hits give low values 0.998 | locus YHR129C, strain ARP1, hits give low values 1.01 | locus YHR142W, strain chs7, hits give low values 0.945 | locus YHR200W, strain rpn10, hits give low values 0.998 | locus YIL066C, strain RNR3, hits give low values 1.01 | locus YIL073C, strain SPO22, hits give low values 1.04 | locus YIL125W, strain kgd1, hits give low values 0.995 | locus YIR030C, strain dcg1, hits give low values 1 | locus YJL092W, strain hpr5, hits give low values 0.991 | locus YJL095W, strain BCK1 (second series), hits give low values 0.964 | locus YJL095W, strain BCK1, hits give low values 1.02 and 0.979 | locus YJL115W, strain asf1, hits give low values 0.972 | locus YJL129C, strain trk1, hits give low values 0.936 | locus YJL134W, strain LCB3, hits give low values 1 | locus YJL154C, strain vps35, hits give low values 0.971 | locus YJL164C, strain tpk1, hits give low values 0.998 | locus YJL166W, strain qcr8, hits give low values 1.01 | locus YJL168C, strain set2, hits give low values 0.995 | locus YJL187C, strain SWE1 (second series), hits give low values 1.01 | locus YJL187C, strain SWE1, hits give low values 0.981 | locus YJR043C, strain POL32, hits give low values 1.01 | locus YJR066W, strain TOR1, hits give low values 0.949
